# In PMC7862700, “An all-to-all approach to the identification of sequence-specific readers for epigenetic DNA modifications on cytosine”:
# Tests used:
# Test in all cases: DAPPL (digital affinity profiling via proximity ligation, sequencing); 10 mM Tris-HCl pH 7.5, 50 mM NaCl, 1 mM DTT, 4% glycerol, room temperature, 30 min; GST-TFs on glutathione beads, 16-mer random dsDNA library, 0.1% formaldehyde crosslink after washing; high values mean tight binding
# FEV = target: T1, FEV (Homo sapiens, UniProt Q99581 1-238); settings: protein: recombinant; tags: N-terminal GST; dsDNA, one strand shown
# T1 sequence: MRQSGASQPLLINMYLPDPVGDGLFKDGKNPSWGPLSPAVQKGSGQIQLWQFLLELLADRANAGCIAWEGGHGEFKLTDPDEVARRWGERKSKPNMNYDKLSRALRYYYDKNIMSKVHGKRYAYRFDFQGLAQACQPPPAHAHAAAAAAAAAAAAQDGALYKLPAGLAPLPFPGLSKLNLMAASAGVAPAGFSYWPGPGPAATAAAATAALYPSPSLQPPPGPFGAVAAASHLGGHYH
# Procedure, shortened: (§1)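 Yeast served to express human transcription factors as GST fusions, which were then captured on glutathione beads and labelled with DNA barcodes. Pooled with a tag-only sample, they were incubated with 200 nmole of a 16-mer random double-stranded DNA library for 30 min at room temperature in Tris/NaCl/DTT/glycerol buffer, washed, crosslinked with 0.1% formaldehyde, ligated by proximity, amplified by PCR and sequenced. Dividing each hexamer's read frequency for a factor by its frequency for the tag-only sample gives the binding signal.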
# ETV5 = ETV5 (Homo sapiens, UniProt P41161 1-510); settings: protein: recombinant; tags: N-terminal GST; dsDNA, one strand shown
# Chain of ETV5 (P41161 whole entry): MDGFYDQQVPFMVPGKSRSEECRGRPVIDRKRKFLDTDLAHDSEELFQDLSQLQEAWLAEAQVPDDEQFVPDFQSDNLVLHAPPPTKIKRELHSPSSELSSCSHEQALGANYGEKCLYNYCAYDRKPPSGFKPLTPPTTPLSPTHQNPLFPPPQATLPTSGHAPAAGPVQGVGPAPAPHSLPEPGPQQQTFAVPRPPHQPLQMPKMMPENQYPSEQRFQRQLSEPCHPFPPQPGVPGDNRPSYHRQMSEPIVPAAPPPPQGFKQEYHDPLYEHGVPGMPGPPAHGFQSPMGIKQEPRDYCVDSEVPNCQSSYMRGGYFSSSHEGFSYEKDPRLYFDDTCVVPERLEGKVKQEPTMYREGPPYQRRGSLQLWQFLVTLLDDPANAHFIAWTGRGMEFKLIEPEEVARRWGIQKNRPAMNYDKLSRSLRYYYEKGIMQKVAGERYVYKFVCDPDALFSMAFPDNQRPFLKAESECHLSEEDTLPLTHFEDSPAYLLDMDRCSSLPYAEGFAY
# Procedure, shortened: as §1
# HSF1 = HSF1 (Homo sapiens, UniProt Q00613 1-529); settings: protein: recombinant; tags: N-terminal GST; chain copies: 3; dsDNA, one strand shown
# Chain of HSF1 (Q00613 whole entry): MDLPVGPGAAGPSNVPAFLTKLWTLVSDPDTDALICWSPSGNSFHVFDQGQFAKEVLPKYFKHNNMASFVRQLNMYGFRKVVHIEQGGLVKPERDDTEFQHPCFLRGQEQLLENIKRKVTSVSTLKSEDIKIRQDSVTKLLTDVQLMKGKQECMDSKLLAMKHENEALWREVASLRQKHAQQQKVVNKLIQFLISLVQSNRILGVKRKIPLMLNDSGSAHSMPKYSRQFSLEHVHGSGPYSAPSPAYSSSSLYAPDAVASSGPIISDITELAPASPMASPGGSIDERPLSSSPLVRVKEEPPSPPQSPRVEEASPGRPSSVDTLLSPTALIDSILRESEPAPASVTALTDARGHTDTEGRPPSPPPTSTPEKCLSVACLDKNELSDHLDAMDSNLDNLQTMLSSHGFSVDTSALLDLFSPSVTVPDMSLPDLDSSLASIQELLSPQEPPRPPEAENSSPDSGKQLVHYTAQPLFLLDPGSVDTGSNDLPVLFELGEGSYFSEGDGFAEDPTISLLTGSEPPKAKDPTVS
# Procedure, shortened: as §1
# SPIC = target: T2, SPIC (Homo sapiens, UniProt Q8N5J4 1-248); settings: protein: recombinant; tags: N-terminal GST; dsDNA, one strand shown
# T2 sequence: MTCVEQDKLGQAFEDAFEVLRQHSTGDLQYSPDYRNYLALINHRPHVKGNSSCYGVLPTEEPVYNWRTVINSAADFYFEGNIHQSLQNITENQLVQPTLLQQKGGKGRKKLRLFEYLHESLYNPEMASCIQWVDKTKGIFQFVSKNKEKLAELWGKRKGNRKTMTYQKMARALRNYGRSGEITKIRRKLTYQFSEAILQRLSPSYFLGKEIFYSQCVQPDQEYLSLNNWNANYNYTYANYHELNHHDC
# Procedure, shortened: as §1
# ELF4 = ELF4 (Homo sapiens, UniProt Q99607 1-663); settings: protein: recombinant; tags: N-terminal GST; dsDNA, one strand shown
# Chain of ELF4 (Q99607 whole entry): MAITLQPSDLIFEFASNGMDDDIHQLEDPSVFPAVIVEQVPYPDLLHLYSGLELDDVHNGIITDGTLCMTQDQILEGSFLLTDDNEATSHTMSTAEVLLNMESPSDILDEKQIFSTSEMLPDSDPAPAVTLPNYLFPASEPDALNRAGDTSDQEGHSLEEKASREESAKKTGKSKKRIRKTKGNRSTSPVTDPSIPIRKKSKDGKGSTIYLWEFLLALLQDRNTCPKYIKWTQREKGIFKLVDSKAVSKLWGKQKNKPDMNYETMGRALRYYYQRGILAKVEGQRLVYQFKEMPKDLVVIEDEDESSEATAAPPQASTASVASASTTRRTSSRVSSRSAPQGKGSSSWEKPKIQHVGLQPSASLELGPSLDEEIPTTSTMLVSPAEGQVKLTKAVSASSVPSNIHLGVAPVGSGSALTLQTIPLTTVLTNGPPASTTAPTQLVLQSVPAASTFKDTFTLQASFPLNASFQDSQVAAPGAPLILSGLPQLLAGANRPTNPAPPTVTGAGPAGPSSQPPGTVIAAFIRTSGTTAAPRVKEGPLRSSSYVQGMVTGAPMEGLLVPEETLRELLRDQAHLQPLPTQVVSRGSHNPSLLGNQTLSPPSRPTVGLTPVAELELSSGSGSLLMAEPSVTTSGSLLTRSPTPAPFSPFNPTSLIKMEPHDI
# Procedure, shortened: as §1
# ELK4 = target: T3, ELK4 (Homo sapiens, UniProt P28324-2 1-405); settings: protein: recombinant; tags: N-terminal GST; dsDNA, one strand shown
# T3 sequence: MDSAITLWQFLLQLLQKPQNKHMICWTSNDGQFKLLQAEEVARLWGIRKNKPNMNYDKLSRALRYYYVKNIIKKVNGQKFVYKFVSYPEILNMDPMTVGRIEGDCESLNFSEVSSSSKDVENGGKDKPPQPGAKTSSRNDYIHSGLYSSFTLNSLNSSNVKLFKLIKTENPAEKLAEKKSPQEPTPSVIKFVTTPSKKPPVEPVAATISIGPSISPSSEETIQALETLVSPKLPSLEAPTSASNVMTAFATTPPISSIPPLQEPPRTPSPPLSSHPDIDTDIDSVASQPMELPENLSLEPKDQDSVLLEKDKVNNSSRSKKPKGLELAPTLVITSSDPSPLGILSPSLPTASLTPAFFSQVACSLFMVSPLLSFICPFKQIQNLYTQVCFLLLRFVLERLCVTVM
# Procedure, shortened: as §1
# ETV2 = target: T4, ETV2 (Homo sapiens, UniProt O00321 1-342); settings: protein: recombinant; tags: N-terminal GST; dsDNA, one strand shown
# T4 sequence: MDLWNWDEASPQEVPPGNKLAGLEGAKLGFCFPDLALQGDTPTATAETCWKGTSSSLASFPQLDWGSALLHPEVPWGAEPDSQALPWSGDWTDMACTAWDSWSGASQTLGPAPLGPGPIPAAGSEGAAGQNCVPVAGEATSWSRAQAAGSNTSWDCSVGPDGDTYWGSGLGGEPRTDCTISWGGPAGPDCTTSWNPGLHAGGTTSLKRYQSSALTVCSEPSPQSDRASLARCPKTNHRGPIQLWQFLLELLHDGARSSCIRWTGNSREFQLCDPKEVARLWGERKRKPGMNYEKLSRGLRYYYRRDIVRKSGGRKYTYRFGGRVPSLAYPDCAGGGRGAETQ
# Procedure, shortened: as §1
# ELF3 = target: T5, ELF3 (Homo sapiens, UniProt P78545 1-371); settings: protein: recombinant; tags: N-terminal GST; dsDNA, one strand shown
# T5 sequence: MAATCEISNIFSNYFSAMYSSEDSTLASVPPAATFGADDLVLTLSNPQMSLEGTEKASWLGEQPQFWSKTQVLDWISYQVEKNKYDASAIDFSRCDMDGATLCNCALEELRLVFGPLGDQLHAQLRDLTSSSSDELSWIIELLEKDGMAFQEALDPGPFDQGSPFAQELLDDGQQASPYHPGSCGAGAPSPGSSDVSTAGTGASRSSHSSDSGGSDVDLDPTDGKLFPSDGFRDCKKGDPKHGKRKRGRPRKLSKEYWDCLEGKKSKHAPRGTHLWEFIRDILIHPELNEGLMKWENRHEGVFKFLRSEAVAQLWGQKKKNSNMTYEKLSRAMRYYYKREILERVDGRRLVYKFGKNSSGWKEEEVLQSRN
# Procedure, shortened: as §1
# CRX = CRX (Homo sapiens, UniProt O43186 1-299); settings: protein: recombinant; tags: N-terminal GST; dsDNA, one strand shown
# Chain of CRX (O43186 whole entry): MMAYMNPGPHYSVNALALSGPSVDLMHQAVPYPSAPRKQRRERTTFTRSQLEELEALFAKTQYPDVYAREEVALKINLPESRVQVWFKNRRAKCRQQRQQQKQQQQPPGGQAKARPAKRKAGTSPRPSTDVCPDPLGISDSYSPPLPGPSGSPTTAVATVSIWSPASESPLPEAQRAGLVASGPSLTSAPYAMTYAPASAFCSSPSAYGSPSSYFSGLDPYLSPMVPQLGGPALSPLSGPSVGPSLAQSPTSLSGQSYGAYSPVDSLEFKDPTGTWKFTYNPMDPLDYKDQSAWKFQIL
# Procedure, shortened: as §1
# ETV1 = ETV1 (Homo sapiens, UniProt P50549 1-477); settings: protein: recombinant; tags: N-terminal GST; dsDNA, one strand shown
# Chain of ETV1 (P50549 whole entry): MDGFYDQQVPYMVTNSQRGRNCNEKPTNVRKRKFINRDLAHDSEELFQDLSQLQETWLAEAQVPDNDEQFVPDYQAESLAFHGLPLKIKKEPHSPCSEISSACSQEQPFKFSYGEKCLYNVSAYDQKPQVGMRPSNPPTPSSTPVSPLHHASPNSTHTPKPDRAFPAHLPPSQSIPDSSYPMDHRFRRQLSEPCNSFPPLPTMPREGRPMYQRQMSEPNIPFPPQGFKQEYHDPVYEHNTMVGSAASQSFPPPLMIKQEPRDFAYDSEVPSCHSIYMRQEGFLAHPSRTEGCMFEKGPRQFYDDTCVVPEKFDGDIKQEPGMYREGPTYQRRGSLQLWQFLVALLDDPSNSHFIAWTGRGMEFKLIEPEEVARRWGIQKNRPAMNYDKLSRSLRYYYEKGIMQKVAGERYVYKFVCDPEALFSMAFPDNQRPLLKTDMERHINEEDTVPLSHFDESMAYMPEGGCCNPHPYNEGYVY
# Procedure, shortened: as §1
# ERF = target: T6, ERF (Homo sapiens, UniProt P50548 1-548); settings: protein: recombinant; tags: N-terminal GST; dsDNA, one strand shown
# T6 sequence: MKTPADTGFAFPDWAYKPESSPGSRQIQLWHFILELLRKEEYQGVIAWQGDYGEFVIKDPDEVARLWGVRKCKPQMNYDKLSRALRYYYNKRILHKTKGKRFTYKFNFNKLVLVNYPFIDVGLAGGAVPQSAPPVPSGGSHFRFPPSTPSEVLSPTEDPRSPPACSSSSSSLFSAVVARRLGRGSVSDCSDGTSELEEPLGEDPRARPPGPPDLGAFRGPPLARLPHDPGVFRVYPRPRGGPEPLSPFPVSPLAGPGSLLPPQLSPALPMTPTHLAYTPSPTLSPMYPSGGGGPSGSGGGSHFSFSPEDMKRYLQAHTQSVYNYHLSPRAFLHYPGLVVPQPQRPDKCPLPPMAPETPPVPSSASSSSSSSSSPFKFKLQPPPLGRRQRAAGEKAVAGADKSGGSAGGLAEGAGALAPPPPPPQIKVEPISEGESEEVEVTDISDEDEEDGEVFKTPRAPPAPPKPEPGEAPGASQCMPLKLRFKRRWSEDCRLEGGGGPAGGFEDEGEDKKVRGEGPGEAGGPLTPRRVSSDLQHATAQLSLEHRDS
# Procedure, shortened: as §1
# ETV3L = target: T7, ETV3L (Homo sapiens, UniProt Q6ZN32 1-361); settings: protein: recombinant; tags: N-terminal GST; dsDNA, one strand shown
# T7 sequence: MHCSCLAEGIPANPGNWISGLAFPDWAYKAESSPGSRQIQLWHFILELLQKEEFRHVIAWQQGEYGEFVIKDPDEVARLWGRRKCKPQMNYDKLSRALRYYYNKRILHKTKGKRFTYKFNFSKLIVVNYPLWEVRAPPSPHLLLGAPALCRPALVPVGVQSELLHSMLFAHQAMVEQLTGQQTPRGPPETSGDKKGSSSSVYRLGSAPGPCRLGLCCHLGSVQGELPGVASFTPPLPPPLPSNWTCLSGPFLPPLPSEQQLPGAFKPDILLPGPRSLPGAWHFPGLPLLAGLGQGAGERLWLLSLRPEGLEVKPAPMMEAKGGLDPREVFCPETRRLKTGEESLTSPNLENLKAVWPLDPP
# Procedure, shortened: as §1
# ETS2 = target: T8, ETS2 (Homo sapiens, UniProt P15036 1-469); settings: protein: recombinant; tags: N-terminal GST; dsDNA, one strand shown
# T8 sequence: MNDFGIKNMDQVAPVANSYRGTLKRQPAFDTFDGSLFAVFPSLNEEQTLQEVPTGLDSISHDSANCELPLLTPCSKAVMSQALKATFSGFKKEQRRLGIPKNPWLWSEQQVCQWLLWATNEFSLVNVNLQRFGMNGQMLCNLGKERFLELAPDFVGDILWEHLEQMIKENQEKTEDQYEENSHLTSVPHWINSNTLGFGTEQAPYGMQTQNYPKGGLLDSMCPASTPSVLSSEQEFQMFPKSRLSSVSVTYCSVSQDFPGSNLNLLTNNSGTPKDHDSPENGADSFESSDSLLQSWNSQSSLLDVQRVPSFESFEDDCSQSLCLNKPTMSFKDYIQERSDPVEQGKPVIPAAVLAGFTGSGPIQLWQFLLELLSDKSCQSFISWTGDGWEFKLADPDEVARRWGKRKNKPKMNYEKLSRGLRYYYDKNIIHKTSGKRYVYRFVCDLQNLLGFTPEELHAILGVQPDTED
# Procedure, shortened: as §1
# SPDEF = target: T9, SPDEF (Homo sapiens, UniProt O95238 1-335); settings: protein: recombinant; tags: N-terminal GST; dsDNA, one strand shown
# T9 sequence: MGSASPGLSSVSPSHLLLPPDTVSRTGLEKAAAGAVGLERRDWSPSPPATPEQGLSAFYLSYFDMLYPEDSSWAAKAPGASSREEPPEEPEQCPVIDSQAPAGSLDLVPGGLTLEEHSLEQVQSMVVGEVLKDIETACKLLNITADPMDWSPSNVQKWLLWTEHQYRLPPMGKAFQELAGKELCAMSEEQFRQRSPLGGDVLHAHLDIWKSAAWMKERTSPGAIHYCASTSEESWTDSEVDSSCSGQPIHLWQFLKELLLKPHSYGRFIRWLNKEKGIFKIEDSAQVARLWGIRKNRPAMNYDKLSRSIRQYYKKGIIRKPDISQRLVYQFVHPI
# Procedure, shortened: as §1
# ELF5 = target: T10, ELF5 (Homo sapiens, UniProt Q9UKW6-2 1-255); settings: protein: recombinant; tags: N-terminal GST; dsDNA, one strand shown
# T10 sequence: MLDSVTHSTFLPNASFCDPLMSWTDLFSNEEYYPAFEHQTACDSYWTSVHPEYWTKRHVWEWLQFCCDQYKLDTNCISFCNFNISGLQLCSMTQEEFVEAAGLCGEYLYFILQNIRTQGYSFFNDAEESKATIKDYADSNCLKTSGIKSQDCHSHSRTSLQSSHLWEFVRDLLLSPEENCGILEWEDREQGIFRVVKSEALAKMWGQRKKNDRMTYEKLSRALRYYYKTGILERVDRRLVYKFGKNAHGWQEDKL
# Procedure, shortened: as §1
# ETV3 = target: T11, ETV3 (Homo sapiens, UniProt P41162-2 1-143); settings: protein: recombinant; tags: N-terminal GST; dsDNA, one strand shown
# T11 sequence: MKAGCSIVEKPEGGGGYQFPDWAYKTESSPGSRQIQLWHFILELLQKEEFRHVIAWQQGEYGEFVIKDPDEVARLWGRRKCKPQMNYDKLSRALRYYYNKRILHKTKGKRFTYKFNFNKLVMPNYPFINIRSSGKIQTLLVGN
# Procedure, shortened: as §1
# ETV6 = ETV6 (Homo sapiens, UniProt P41212 1-452); settings: protein: recombinant; tags: N-terminal GST; dsDNA, one strand shown
# Chain of ETV6 (P41212 whole entry): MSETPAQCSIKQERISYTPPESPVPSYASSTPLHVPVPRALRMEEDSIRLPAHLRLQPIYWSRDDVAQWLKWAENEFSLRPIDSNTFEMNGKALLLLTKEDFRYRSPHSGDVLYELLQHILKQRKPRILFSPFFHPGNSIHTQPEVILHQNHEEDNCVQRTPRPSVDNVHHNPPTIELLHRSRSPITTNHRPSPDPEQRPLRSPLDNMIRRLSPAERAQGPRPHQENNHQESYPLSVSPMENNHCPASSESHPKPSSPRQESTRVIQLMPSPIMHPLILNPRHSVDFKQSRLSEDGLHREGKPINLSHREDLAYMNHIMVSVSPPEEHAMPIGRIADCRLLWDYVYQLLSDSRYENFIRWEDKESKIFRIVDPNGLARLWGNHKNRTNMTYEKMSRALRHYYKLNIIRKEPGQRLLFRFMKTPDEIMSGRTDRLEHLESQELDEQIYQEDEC
# Procedure, shortened: as §1
sequence,measurement,setting,value
CCGTAA,binding signal,FEV,"1.07 fold enrichment (6-mer frequency, TF over GST control)"
same,binding signal,ETV5,"1.06 fold enrichment (6-mer frequency, TF over GST control)"
same,binding signal,HSF1,"1.09 fold enrichment (6-mer frequency, TF over GST control)"
same,binding signal,SPIC,"1.03 fold enrichment (6-mer frequency, TF over GST control)"
same,binding signal,ELF4,"1.14 fold enrichment (6-mer frequency, TF over GST control)"
same,binding signal,ELK4,"1.15 fold enrichment (6-mer frequency, TF over GST control)"
same,binding signal,ETV2,"1.2 fold enrichment (6-mer frequency, TF over GST control)"
same,binding signal,ELF3,"1.1 fold enrichment (6-mer frequency, TF over GST control)"
same,binding signal,CRX,"1.27 fold enrichment (6-mer frequency, TF over GST control)"
same,binding signal,ETV1,"1.05 fold enrichment (6-mer frequency, TF over GST control)"
same,binding signal,ERF,"1.08 fold enrichment (6-mer frequency, TF over GST control)"
same,binding signal,ETV3L,"1.12 fold enrichment (6-mer frequency, TF over GST control)"
same,binding signal,ETS2,"1.16 fold enrichment (6-mer frequency, TF over GST control)"
same,binding signal,SPDEF,"1.2 fold enrichment (6-mer frequency, TF over GST control)"
same,binding signal,ELF5,"1.22 fold enrichment (6-mer frequency, TF over GST control)"
same,binding signal,ETV3,"1.12 fold enrichment (6-mer frequency, TF over GST control)"
same,binding signal,ETV6,"1.08 fold enrichment (6-mer frequency, TF over GST control)"
